Measured values published in PubChem BioAssay AID1159580 (chemical genetic matrix, 2015).
Hit rate of the full screen: of about 5,500 compounds, about 2,000 (36%) were called active. Another 18% or so got no clear call; they are omitted. Cut-off read from the data, not from the text of the source: active = normalized growth mostly below about 0.91 (no sharp cut-off); inconclusive = no clear call, values can overlap the other calls; inactive = mostly above about 0.92. The list shows a part of the results.

Experiment: chemical genetic growth profiling, strain panel (AID 1159580);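 note: tested at 20 µM; growth read once vehicle control cultures reached saturation at 30 °C; 1 = growth at the plate median or of vehicle wells; lower values mean less growth of the strain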
Details: S. cerevisiae deletion strains, growth OD

Measured: normalized growth

Cn1nc(-c2ccccc2)c(O)c(N=Nc2ccccc2)c1=O
inactive: locus YAR019C, strain CDC15, stronger effect = lower value 0.964 | locus YBL105C, strain PKC1, stronger effect = lower value 0.972 | locus YBR135W, strain CKS1, stronger effect = lower value 0.957 | locus YBR136W, strain MEC1, stronger effect = lower value 0.96 | locus YBR160W, strain CDC28, stronger effect = lower value 0.976 | locus YDL017W, strain CDC7, stronger effect = lower value 0.983 | locus YDL028C, strain MPS1, stronger effect = lower value 0.963 | locus YDL101C, strain DUN1, stronger effect = lower value 0.972 | locus YDL108W, strain KIN28, stronger effect = lower value 0.962 | locus YDL132W, strain cdc53, stronger effect = lower value 0.968 | locus YDL214C, strain PRR2, stronger effect = lower value 0.906 | locus YDR052C, strain DBF4, stronger effect = lower value 0.985 | locus YDR054C, strain cdc34, stronger effect = lower value 0.971 | locus YDR226W, strain ADK1, stronger effect = lower value 0.971 | locus YDR477W, strain SNF1, stronger effect = lower value 0.917 | locus YER123W, strain YCK3, stronger effect = lower value 0.858 | locus YER133W, strain GLC7, stronger effect = lower value 0.898 | locus YFL009W, strain cdc4, stronger effect = lower value 0.969 | locus YFL029C, strain CAK1, stronger effect = lower value 0.969 | locus YFR003C, strain YPI1, stronger effect = lower value 0.971 | locus YFR019W, strain FAB1, stronger effect = lower value 0.898 | locus YFR028C, strain CDC14, stronger effect = lower value 0.974 | locus YGR040W, strain KSS1, stronger effect = lower value 0.905 | locus YGR052W, strain FMP48, stronger effect = lower value 0.998 | locus YGR092W, strain DBF2, stronger effect = lower value 0.913 | locus YHR030C, strain SLT2, stronger effect = lower value 0.931 | locus YHR079C, strain IRE1, stronger effect = lower value 0.982 | locus YHR082C, strain KSP1, stronger effect = lower value 0.964 | locus YHR205W, strain SCH9, stronger effect = lower value 0.943 | locus YIL147C, strain SLN1, stronger effect = lower value 0.964 | locus YJL095W, strain BCK1, stronger effect = lower value 0.993 | locus YJL128C, strain PBS2, stronger effect = lower value 0.95 | locus YJL157C, strain FAR1, stronger effect = lower value 0.89 | locus YJR016C, strain ILV3, stronger effect = lower value 0.976 | locus YJR066W, strain TOR1 (second series), stronger effect = lower value 0.854 | locus YJR066W, strain TOR1, stronger effect = lower value 0.981 | locus YKL048C, strain ELM1, stronger effect = lower value 0.944 | locus YKL067W, strain YNK1, stronger effect = lower value 0.906 | locus YKL101W, strain HSL1, stronger effect = lower value 0.921 | locus YKL193C, strain SDS22, stronger effect = lower value 0.968 | locus YKL203C, strain TOR2, stronger effect = lower value 0.98 | locus YLR113W, strain HOG1, stronger effect = lower value 0.953 | locus YLR133W, strain CKI1, stronger effect = lower value 0.944 | locus YLR403W, strain SFP1, stronger effect = lower value 0.89 | locus YML070W, strain DAK1, stronger effect = lower value 0.885 | locus YMR001C, strain CDC5, stronger effect = lower value 0.961 | locus YMR205C, strain PFK2 (second series), stronger effect = lower value 0.937 | locus YMR277W, strain FCP1, stronger effect = lower value 0.973 | locus YNL006W, strain LST8, stronger effect = lower value 0.967 | locus YNL020C, strain ARK1, stronger effect = lower value 0.927 | locus YNL161W, strain CBK1, stronger effect = lower value 0.965 | locus YNL183C, strain NPR1, stronger effect = lower value 1 | locus YNL207W, strain RIO2, stronger effect = lower value 0.964 | locus YNL222W, strain SSU72, stronger effect = lower value 0.966 | locus YNL307C, strain MCK1 (second series), stronger effect = lower value 0.941 | locus YOL078W, strain AVO1, stronger effect = lower value 0.968 | locus YOL136C, strain PFK27, stronger effect = lower value 0.907 | locus YOR061W, strain CKA2, stronger effect = lower value 0.864 | locus YOR119C, strain RIO1, stronger effect = lower value 0.952 | locus YOR231W, strain MKK1, stronger effect = lower value 0.95 | locus YOR329C, strain SCD5, stronger effect = lower value 0.974 | locus YPL031C, strain PHO85, stronger effect = lower value 0.918 | locus YPL153C, strain RAD53, stronger effect = lower value 0.914 | locus YPL204W, strain HRR25, stronger effect = lower value 0.93 | locus YPL209C, strain IPL1, stronger effect = lower value 0.972 | locus YPL256C, strain CLN2, stronger effect = lower value 0.998 | locus YPR025C, strain CCL1, stronger effect = lower value 0.97 | locus YPR106W, strain ISR1, stronger effect = lower value 0.977 | locus YPR111W, strain DBF20, stronger effect = lower value 0.988 | strain NNK1, stronger effect = lower value 0.966 | strain TSCII, stronger effect = lower value 0.963
